# Source: PubChem BioAssay (EPA / NIEHS)
# Values joined by “and” are separate entries in the source; they are usually repeats but may differ in a detail not shown here. Identical values can stand only once. Active and inactive are the calls of the source. The calls were made as follows: active = hit-call score of the fitted dose curve at least 0.9, where 1 is the maximum; inactive = score below 0.9.
# Read-out: Interleukin-8 (IL8), CXCL8 (gene 3576)
# Test: BSK_MyoF_IL8: BioMAP Diversity Plus: MyoF Assay for Interleukin-8 (IL8) Biomarker Activity (AID 2284261)
# Conditions: primary human lung fibroblasts
# In short: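 DMSO-normalised, upward-fitted IL-8 ELISA signal; human lung fibroblasts, 24 h chemical treatment.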
SMILES,outcome,AC50
FC(F)(F)C(F)(F)C(F)(F)CC1CO1 (stereo not given),inactive,–
Nc1cc([N+](=O)[O-])cc(Cl)c1O,inactive,–
CCN(CC)c1ccc(N=Nc2ccccc2)cc1,–,5.41 µM (active)
CC(C)(C)c1cc(CCC(=O)NCCCCCCNC(=O)CCc2cc(C(C)(C)C)c(O)c(C(C)(C)C)c2)cc(C(C)(C)C)c1O,inactive,–
OCC(F)(F)C(F)(F)C(F)(F)C(F)(F)C(F)(F)C(F)(F)C(F)(F)C(F)(F)CO,inactive,–
FC(F)(F)C(F)(F)C(F)(F)C(F)(F)C(F)(F)C(F)(F)C(F)(F)CCI,inactive,–
NC(O)(C(F)(F)F)C(F)(F)F,inactive,–
OCCCCC(F)(F)C(F)(F)C(F)(F)C(F)(F)F,inactive,–
Cc1cc(C)c(O)c(C(C)(C)C)c1,inactive,–
O=C=Nc1cccc2c(N=C=O)cccc12,inactive,–
O=C(F)C1(F)C(F)(F)C(F)(F)C(F)(F)C(F)(F)C1(F)F,inactive,–
OC(O)C(F)(F)C(F)(F)F,inactive,–
CN(C(=O)C(F)(F)C(F)(F)C(F)(F)F)[Si](C)(C)C,inactive,–
CCN(CC)c1ccc2c(c1)Oc1cc(N(CC)CC)ccc1C21OC(=O)c2ccccc21,inactive,–
Brc1nc2ccccc2s1,inactive,–
Cc1ccc(O)c(-n2nc3ccccc3n2)c1,inactive,–
CC(C)CCCC(C)CCO (stereo not given),inactive,–
CCN(CC)c1ccc(C=O)cc1,inactive,–
OCCCC(F)(F)C(F)(F)C(F)(F)C(F)(F)C(F)(F)C(F)(F)C(F)(F)C(F)(F)F,–,11.9 µM (active) and 9.9 µM (active)
CCN(CC)c1ccc(C=O)c(O)c1,inactive,–
